Reference: PubChem BioAssay (NCATS)
Unmarked numbers belong to inactive results. Records with an inconclusive call do not appear. Activity calls are given as the source filed them. Unless noted, calls come from the whole dose curve; as a rule, active = well fitted curve in the direction sought with a large enough effect; inconclusive = small, poorly fitted or top-dose-only effect, or another doubt; inactive = no such curve, though single readings can be large; an effect the other way counts as inactive or inconclusive.

What was measured:
[1] = target: Lysosomal acid glucosylceramidase (Homo sapiens) (UniProt P04062); test: Glucocerebrosidase-p2 (AID 348; in the data active = potency below about 10 µM; note: potency is the fitted concentration of half-maximal effect); details: purified GBA, blue fluorogenic substrate, 40 min
Outline: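 Normal human glucocerebrosidase (0.2 nM) with blue fluorogenic substrate (80 uM final) in citrate/phosphate pH 5.9 with 10mM sodium taurocholate, 0.01% tween-20; 40 min RT, NaOH/glycine stop; fluorescence Ex 365/Em 440; AC50 from a titration from 0.6 nM upwards.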

[2] = AP1 Signaling Pathway (AID 357; active = well fitted curve in either direction with a large enough effect, not every such curve was filed as active; note: % is set by controls: 0 for no effect and ±100 for the full control effect); details: ME-180 AP-1-bla reporter, EGF-induced, beta-lactamase ratio, 5 h; at 7.69 µM (top of the series) unless noted
Outline: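 AP-1-bla ME-180 cells with beta-lactamase reporter under AP-1 response element, stimulated with EC50 EGF; compounds titrated, 5 hours at 37 degrees Celsius. CCF4 read at 460/530 nm ratio; positive and negative modulators judged by AC50.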

[3] = NFAT Signaling Pathway (AID 444; active = well fitted curve in either direction with a large enough effect, not every such curve was filed as active;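 note: carbachol stimulus at about its EC50 of 1 µM final; % is set by controls: 0 for no effect and ±100 for the full control effect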); details: Jurkat NFAT-bla M1, carbachol, beta-lactamase ratio, 5 h; at 7.69 µM (top of the series) unless noted
Outline: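 Jurkat cells carrying an NFAT-driven β-lactamase reporter and co-transfected muscarinic M1 receptor were treated with compound plus carbachol (1 uM final, an EC50 level) for 5 h at 37 °C. CCF4 loading followed for 1 h at RT; 460/530 nm ratio gave %activity.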

[4] = Stat Signaling Pathway (AID 446; active = well fitted curve in either direction with a large enough effect, not every such curve was filed as active;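 note: ME-180 cervical cancer cells given 40 pM IL-6 alongside compound; SIE-controlled beta-lactamase reporter measured as 460/530 nm FRET emission ratio; % is set by controls: 0 for no effect and ±100 for the full control effect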); details: ME-180 (cervical carcinoma) SIE beta-lactamase reporter, IL-6 stimulated, 5 h; at 7.69 µM (top of the series) unless noted
Outline: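 Overnight-plated ME-180 cells bearing a STAT Inducible Element beta-lactamase reporter; 5 h co-exposure to compound and 40 pM IL-6; values normalized to 300 pM IL-6 and 125 nM JAK inhibitor controls.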

[5] = target: Glucocorticoid receptor (Homo sapiens) (UniProt P04150); test: GR-GFP Redistribution (AID 450;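 active = compounds whose dose series gives a full or clear partial fitted curve of increased nuclear translocation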; note: potency is the fitted concentration of half-maximal effect); details: U2OS GR-GFP nuclear translocation, laser cytometry, 2 h
[6] = target: Glucocorticoid receptor (Homo sapiens) (UniProt P04150); test: GR-EFC Redistribution (AID 451; calls by dose curve; note: potency is the fitted concentration of half-maximal effect); details: CHO-K1 GR-EFC translocation, beta-gal luminescence, 2 h
Outline: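 CHO-K1 cells stably expressing nuclear-localized β-gal enzyme acceptor and GR fused C-terminally to the enzyme donor fragment; ligand-driven nuclear translocation restores β-gal by complementation. Compounds titrated up to 46 uM final, 2 h at 37 °C; luminescence read.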

[7] = target: Mitogen-activated protein kinase 10 (Mus musculus) (UniProt Q61831); test: JNK3 AlphaScreen Assay (AID 530; active = well fitted curve in either direction with a large enough effect, not every such curve was filed as active;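 note: kinase came from lysate of stimulated human HepG2 cells; signal reports phosphorylation of biotinylated GST-cJun 1-79 at Ser73 with 10 µM ATP; % is set by controls: 0 for no effect and ±100 for the full control effect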)
Outline: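 Biotinylated GST-cJun(1-79) served as substrate for JNK3 in HepG2 lysates stimulated with IL-1beta and TNF-alpha. ATP was 10 uM final, pH 7.6. Ser73 phosphorylation was quantified by AlphaScreen (680 nm excitation).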

[8] = target: 3',5'-cyclic-AMP phosphodiesterase 4B (Homo sapiens) (UniProt Q07343); test: qHTS Assay for Inhibitors of PDE-IV (AID 607; active = well fitted activation curve with a large enough effect in the main read-out, with a control signal flat, not every such curve was filed as active; note: % of control where 0% means no effect)
Outline: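 Live HEK293 cells with a modified cyclic nucleotide-gated (CNG) channel report intracellular cAMP via membrane-potential dye fluorescence (ex 535/em 590 nm). Endogenous PDE-IV was targeted. Compounds were tested at up to 22.9 uM final; RO 20-1724 100 uM served as control.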

[9] = target: Dual specificity protein kinase CLK4 (Homo sapiens) (UniProt Q9HAZ1); test: qHTS Assay for Inhibitors of CDC-like Kinase 4 (Kinase-Glo Assay) (AID 1770); note: nearly all actives have a fitted effect of over 65% in size; note: potency is the fitted concentration of half-maximal effect
Outline: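 25 nM Clk4 with 100 uM RS repeat peptide and 1 uM ATP (final) in Tris pH7.5, 10 mM MgCl2, 4.5 h at room temperature. Remaining ATP measured by Kinase-Glo luciferase luminescence.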

[10] = target: Dual specificity protein kinase CLK4 (Homo sapiens) (UniProt Q9HAZ1); test: qHTS Assay for Inhibitors of CDC-like Kinase 4 (ADP-Glo Assay) (AID 1771); note: nearly all actives have a fitted effect of over 70% in size; note: potency is the fitted concentration of half-maximal effect
Outline: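 In this ADP-Glo format, 1 uM ATP and 100 uM RS peptide served as substrates for 25 nM Clk4 in Mg2+/EGTA/DTT/Triton buffer; reactions ran 1 hr at room temperature before luminescent ADP quantification.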

[11] = target: Ubiquitin carboxyl-terminal hydrolase 1 (Homo sapiens) (UniProt O94782); test: Inhibitors of USP1/UAF1: Pilot qHTS (AID 504865); note: nearly all actives have a fitted effect of over 35% in size; note: potency is the fitted concentration of half-maximal effect
Outline: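 USP1/UAF1 complex at 1 nM preincubated 15 min at room temperature with compound, then Ub-Rho substrate added at 150 nM final. Fluorescence (480/540 nm) read kinetically in 50 mM HEPES pH 7.8, 0.5 mM EDTA, 1 mM TCEP, 0.1 mg/ml BSA, 0.01% Tween-20.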

[12] = Primary qHTS for small molecule stabilizers of the endoplasmic reticulum resident proteome: Secreted ER Calcium Modulated Protein (SERCaMP) assay (AID 1508630); note: % is set by controls: 0 for no effect and ±100 for the full control effect
Outline: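 The SH-SY5Y reporter protocol was run at 3 concentrations up to 38.3 uM (primary) or 11 concentrations (follow-up): 16 h compound, 100 nM thapsigargin for 4 h, then extracellular luciferase luminescence.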

[13] = target: Cytochrome P450 1A2 (Homo sapiens) (UniProt P05177); test: p450-cyp1a2 (AID 410; calls by dose curve; note: potency is the fitted concentration of half-maximal effect)
Outline: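 Read-out is luminescence from luciferin produced by CYP1A2 demethylation of Luciferin-ME (100uM, at Km). Detection reagent stopped the 60 min NADPH-dependent reaction; signals were normalized to 57 uM furafylline.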

[14] = target: Cytochrome P450 3A4 (Homo sapiens) (UniProt P08684); test: qHTS Assay for Inhibitors and Substrates of Cytochrome P450 3A4 (AID 884); note: potency is the fitted concentration of half-maximal effect; nearly all actives have a fitted effect of over 50% in size
Outline: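 Luminescent readout of luciferin produced by CYP3A4 (20 nM) dealkylation of Luciferin-PPXE, 25 uM (its KM). NADPH-driven reaction ran 60 min at RT after 10 min compound preincubation; data scaled to 57 uM ketoconazole as 100% inhibition.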

[15] = target: Cytochrome P450 3A4 (Homo sapiens) (UniProt P08684); test: qHTS Assay for Activators of Cytochrome P450 3A4 (AID 885); note: nearly all actives have a fitted effect of over 65% in size
Outline: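 Using 20nM recombinant human CYP3A4 in potassium phosphate (200mM), substrate Luciferin-PPXE at 25uM, luminescent luciferin detection followed a 60-min RT NADPH reaction; data scaled to 57 uM ketoconazole.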

[16] = target: Cytochrome P450 2D6 (Homo sapiens) (UniProt P10635); test: qHTS Assay for Inhibitors and Substrates of Cytochrome P450 2D6 (AID 891); note: potency is the fitted concentration of half-maximal effect; nearly all actives have a fitted effect of over 60% in size
Outline: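 Luminescent read-out of luciferin formed by 5 nM human CYP2D6 demethylating 30 uM Luciferin-ME EGE (Km level) over 60 min at room temperature after NADPH regeneration addition. Data normalized to full inhibition by 1.43 uM quinidine.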

[17] = target: Cytochrome P450 2C19 (Homo sapiens) (UniProt P33261); test: qHTS Assay for Inhibitors and Substrates of Cytochrome P450 2C19 (AID 899); note: potency is the fitted concentration of half-maximal effect; nearly all actives have a fitted effect of over 60% in size
Outline: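 NADPH-dependent conversion of Luciferin-H EGE (10uM, at KM) by 5nM enzyme in 50mM KPO4, 60 min at 37C following 10 min compound preincubation. Stopped with luciferin detection buffer; luminescence read after 20 min.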

[18] = target: Cytochrome P450 2C9 (Homo sapiens) (UniProt P11712); test: qHTS Assay for Inhibitors and Substrates of Cytochrome P450 2C9 (AID 883); note: % is set by controls: 0 for no effect and ±100 for the full control effect; nearly all actives have a fitted effect of over 60% in size
Outline: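 A luminogenic readout tracked human CYP2C9 (10nM) converting deoxyluciferin (100uM, at KM) in 25mM KPO4 during 60 min at 37C with regenerated NADPH. Values normalized to 57uM sulphaphenazole as complete inhibition.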

Sequence of Dual specificity protein kinase CLK4 (Homo sapiens) (Q9HAZ1 whole entry, looked up): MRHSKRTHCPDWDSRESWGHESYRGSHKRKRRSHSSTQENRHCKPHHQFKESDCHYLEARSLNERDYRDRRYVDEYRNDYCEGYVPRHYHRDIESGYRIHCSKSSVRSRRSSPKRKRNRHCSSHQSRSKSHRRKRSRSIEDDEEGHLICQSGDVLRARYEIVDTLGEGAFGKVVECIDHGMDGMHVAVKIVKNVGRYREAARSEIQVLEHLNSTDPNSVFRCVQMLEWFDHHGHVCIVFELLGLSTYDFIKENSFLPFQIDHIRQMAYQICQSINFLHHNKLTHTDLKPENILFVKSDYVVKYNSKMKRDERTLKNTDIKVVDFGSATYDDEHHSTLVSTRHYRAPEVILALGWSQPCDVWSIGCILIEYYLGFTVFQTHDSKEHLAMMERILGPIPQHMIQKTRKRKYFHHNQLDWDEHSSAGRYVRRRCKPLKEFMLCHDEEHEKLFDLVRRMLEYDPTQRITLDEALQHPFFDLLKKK
Sequence of 3',5'-cyclic-AMP phosphodiesterase 4B (Homo sapiens) (Q07343 whole entry, looked up): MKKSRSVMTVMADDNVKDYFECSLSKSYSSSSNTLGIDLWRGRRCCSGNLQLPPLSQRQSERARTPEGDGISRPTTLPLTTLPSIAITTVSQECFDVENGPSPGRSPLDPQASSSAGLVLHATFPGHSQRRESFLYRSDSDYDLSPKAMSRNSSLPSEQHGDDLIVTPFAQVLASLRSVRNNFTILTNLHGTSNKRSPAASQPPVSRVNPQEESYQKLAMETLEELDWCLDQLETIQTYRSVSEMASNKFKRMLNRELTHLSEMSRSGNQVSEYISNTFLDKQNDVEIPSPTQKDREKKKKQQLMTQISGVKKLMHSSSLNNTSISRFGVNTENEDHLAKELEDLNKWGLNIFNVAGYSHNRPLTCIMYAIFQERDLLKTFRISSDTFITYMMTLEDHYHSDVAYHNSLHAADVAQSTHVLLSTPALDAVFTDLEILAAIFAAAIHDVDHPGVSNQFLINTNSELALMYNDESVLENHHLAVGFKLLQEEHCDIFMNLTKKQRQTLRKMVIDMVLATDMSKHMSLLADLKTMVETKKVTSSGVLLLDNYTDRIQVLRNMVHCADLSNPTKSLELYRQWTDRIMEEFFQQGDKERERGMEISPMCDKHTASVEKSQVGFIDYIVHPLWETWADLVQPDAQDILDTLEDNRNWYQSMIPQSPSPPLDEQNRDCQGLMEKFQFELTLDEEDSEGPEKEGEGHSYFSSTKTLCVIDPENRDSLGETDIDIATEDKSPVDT
Sequence of Cytochrome P450 2C19 (Homo sapiens) (P33261 whole entry, looked up): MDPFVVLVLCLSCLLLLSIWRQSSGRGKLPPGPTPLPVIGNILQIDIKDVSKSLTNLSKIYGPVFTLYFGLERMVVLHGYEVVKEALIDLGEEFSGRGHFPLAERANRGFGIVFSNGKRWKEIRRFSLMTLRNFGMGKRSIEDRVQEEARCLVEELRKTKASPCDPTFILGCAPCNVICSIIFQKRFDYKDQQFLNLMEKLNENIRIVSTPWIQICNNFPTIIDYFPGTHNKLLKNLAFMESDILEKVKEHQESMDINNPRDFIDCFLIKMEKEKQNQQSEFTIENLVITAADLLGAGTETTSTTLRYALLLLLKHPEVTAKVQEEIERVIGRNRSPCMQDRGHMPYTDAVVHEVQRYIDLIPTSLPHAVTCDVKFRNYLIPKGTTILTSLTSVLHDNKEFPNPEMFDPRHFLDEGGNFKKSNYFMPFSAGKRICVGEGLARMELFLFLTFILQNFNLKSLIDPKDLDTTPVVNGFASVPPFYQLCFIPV
Sequence of Cytochrome P450 1A2 (Homo sapiens) (P05177 whole entry, looked up): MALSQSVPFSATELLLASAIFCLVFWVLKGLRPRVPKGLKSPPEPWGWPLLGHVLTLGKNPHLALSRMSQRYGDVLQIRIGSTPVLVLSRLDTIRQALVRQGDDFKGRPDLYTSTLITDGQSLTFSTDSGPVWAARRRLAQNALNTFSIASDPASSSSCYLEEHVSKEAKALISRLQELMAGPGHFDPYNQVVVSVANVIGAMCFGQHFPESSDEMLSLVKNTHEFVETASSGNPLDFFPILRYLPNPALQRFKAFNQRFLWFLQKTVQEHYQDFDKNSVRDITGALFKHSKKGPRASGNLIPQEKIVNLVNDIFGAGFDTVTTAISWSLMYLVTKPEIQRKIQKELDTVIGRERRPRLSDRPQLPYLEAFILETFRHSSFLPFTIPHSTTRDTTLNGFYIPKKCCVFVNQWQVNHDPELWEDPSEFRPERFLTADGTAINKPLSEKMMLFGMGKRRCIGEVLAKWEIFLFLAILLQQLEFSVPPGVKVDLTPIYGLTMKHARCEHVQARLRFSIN
Sequence of Ubiquitin carboxyl-terminal hydrolase 1 (Homo sapiens) (O94782 whole entry, looked up): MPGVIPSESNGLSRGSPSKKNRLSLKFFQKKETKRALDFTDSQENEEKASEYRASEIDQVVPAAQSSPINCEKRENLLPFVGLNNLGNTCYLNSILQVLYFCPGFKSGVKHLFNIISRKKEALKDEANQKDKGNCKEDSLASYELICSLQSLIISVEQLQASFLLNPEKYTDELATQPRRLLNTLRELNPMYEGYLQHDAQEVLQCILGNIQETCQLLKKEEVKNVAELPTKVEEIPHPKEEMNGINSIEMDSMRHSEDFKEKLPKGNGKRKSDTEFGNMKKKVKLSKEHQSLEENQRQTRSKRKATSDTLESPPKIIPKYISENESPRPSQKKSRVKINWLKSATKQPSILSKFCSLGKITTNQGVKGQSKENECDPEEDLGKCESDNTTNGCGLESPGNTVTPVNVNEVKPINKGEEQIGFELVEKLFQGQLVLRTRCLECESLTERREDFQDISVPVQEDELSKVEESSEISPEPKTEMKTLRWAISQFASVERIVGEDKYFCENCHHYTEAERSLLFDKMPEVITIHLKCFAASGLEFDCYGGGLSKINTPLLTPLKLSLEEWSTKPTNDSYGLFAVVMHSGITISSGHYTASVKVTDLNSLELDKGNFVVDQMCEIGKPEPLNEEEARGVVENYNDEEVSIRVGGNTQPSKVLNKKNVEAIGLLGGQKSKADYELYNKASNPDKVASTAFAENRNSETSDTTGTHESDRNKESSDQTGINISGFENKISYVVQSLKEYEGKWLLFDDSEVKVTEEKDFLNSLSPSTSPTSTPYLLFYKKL
Sequence of Glucocorticoid receptor (Homo sapiens) (P04150 whole entry, looked up, the tested form may be a part): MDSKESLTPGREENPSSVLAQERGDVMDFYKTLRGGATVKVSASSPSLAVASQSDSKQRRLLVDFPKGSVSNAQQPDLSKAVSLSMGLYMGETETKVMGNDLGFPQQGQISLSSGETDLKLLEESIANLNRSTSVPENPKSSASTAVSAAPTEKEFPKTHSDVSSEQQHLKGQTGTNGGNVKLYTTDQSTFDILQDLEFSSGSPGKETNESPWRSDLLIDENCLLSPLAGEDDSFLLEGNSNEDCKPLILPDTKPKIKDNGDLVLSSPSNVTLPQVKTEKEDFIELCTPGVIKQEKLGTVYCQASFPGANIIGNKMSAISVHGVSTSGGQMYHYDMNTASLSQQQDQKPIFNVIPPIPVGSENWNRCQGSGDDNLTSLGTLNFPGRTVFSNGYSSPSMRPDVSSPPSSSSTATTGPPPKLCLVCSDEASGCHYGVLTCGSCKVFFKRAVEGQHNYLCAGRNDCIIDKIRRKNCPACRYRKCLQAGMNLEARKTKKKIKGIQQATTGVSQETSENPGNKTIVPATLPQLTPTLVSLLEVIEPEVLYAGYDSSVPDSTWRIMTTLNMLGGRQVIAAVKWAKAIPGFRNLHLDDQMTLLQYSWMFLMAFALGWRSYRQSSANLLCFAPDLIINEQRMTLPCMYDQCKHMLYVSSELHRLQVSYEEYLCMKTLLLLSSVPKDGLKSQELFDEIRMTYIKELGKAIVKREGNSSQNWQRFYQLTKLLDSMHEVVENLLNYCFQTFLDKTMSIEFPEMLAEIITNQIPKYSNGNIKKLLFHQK
Sequence of Cytochrome P450 3A4 (Homo sapiens) (P08684 whole entry, looked up): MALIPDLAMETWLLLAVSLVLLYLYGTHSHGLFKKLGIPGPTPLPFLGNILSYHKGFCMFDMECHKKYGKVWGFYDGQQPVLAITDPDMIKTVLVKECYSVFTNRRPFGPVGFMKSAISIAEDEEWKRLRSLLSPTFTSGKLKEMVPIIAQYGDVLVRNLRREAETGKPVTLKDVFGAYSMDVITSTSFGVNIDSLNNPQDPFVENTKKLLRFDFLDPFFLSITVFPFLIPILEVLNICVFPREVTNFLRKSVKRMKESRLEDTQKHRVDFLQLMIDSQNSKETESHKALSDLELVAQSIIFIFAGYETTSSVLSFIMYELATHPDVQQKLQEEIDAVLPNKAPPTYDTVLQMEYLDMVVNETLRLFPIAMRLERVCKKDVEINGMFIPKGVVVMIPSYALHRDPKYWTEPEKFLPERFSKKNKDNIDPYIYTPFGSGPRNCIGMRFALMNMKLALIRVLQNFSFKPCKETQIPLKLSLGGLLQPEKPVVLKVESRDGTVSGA
Sequence of Lysosomal acid glucosylceramidase (Homo sapiens) (P04062 whole entry, looked up): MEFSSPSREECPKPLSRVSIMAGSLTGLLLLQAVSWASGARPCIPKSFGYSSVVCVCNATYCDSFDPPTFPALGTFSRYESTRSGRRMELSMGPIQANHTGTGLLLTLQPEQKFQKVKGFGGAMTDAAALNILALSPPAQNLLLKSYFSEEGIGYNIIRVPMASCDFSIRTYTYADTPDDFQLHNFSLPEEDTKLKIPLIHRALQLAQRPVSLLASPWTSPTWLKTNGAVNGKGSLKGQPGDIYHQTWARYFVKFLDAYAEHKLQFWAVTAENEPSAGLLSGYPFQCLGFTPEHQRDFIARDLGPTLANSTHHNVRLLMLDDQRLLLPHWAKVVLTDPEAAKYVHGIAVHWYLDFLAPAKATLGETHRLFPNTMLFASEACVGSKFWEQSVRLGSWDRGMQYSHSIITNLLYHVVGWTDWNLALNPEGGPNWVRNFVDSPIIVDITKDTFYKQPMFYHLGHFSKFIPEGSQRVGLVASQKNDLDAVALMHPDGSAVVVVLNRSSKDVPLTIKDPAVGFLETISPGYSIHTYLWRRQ

| SMILES | Potency [1] | activity change, negative = inhibition [2] | activity change, negative = inhibition [3] | activity, negative = inhibition [4] | Potency [5] | Potency [6] | Potency [7] | Potency [8] | Potency [9] | Potency [10] | Potency [11] | outcome [12] | Potency [13] | Potency [14] | Potency [15] | Potency [16] | Potency [17] | activity change, negative = inhibition [18] |
| --- | --- | --- | --- | --- | --- | --- | --- | --- | --- | --- | --- | --- | --- | --- | --- | --- | --- | --- |
| Cc1cnc(CNc2cc(-c3ccc(N(C)C)cc3)ncn2)cn1 | > 11.4 µM | -9.61% | 11.3% | -5.54% | > 46 µM | > 46 µM | inactive | inactive | 5.01 µM (active) | 5.01 µM (active) | inactive | inactive |  |  |  |  |  |  |
| COc1ccc(CNc2ncncc2-c2cccc(C#N)c2)c(OC)c1 | > 11.4 µM | -5.26% | 13.9% | 8.97% | > 46 µM | > 46 µM | inactive |  | 28.2 µM (active) | 35.5 µM (active) | inactive | inactive | 7.94 µM (active) | 0.316 µM (active) | inactive | 5.01 µM (active) | 5.01 µM (active) |  |
| Cc1cnc(CNc2ncnc3ccc(-c4cccc(NS(C)(=O)=O)c4)cc23)cn1 | > 11.4 µM | -5.16% |  | -9.12% | > 46 µM | > 46 µM |  | inactive | 25.1 µM (active) | 15.8 µM (active) | inactive | inactive | 3.98 µM (active) |  | inactive |  |  | 32.5% [at 2.29 µM] |
| CCNc1ncc2nc(-c3cccs3)c(=O)n(Cc3ccc(F)cc3)c2n1 | > 11.4 µM | 24.9% | -12.4% |  | > 9.22 µM | > 46 µM |  | inactive | inactive | inactive | 20 µM (active) | inactive | 10 µM (active) |  | inactive |  |  |  |
| COc1cccc(-c2nc(NCc3cccs3)c3ccccc3n2)c1 | > 11.4 µM | 9.31% | -22.6% | -12.6% | > 46 µM | > 46 µM | inactive |  | 17.8 µM (active) | 15.8 µM (active) | 20 µM (active) | inactive | 0.316 µM (active) | 3.16 µM (active) | inactive |  | 3.16 µM (active) |  |
| CN(Cc1ccco1)c1ccnc(-c2ccccc2C(F)(F)F)n1 | > 11.4 µM | 2.94% | -8.64% | -4.79% | > 46 µM | > 46 µM | inactive | inactive | inactive | inactive |  | inactive | 2.51 µM (active) |  |  |  | 7.94 µM (active) |  |
| CS(=O)(=O)Nc1cccc(-c2nc(-n3ccnc3)c3ccccc3n2)c1 | > 11.4 µM | -3.92% | 4.67% | -7.2% | > 46 µM | > 46 µM | inactive |  | 15.8 µM (active) | 20 µM (active) | inactive | inactive |  |  |  |  |  |  |
